Whole data set: some 18,000 sequences, median “log2 normalized intensity” near 0.36, cut for the highest 2% near 7.3. For the sample, the highest values were picked, then their nearest neighbours and some sequences at random.

This assay deals with T1, HNF4alpha8 (COS-7 nuclear extract) (Homo sapiens, UniProt P41235-5 1-452).
T1 sequence: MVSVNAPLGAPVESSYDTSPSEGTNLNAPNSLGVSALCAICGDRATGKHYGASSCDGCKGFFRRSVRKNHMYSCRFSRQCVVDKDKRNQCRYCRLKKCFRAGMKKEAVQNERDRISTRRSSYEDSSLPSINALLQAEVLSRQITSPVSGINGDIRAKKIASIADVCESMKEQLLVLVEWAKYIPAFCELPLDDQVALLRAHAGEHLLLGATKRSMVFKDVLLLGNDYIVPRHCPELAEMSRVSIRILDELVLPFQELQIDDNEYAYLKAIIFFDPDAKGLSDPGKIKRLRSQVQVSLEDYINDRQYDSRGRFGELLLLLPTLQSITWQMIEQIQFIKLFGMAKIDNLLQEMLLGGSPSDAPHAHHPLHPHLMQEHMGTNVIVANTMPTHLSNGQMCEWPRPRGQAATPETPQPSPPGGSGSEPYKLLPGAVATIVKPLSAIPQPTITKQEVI
Description: protein-binding microarray; COS-7 nuclear extract on double-stranded Agilent 4x180k PBM; binding buffer, salt, pH and temperature not given in the material; high values mean tight binding. As to conditions: chain copies: 2; label: 3' end of strand 1 on the slide; dsDNA, one strand shown. An outline of the steps:
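Nuclear extracts of COS-7 cells transiently transfected with a human HNF4α isoform were applied to a custom Agilent SurePrint G3 4x180k array bearing ~44,000 double-stranded ~60-nt test sequences, each in quadruplicate. The bound protein was imaged on an Agilent G2565CA scanner at 2-µm resolution. Binding signal is the normalized, background-corrected gProcessedSignal from Agilent software.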
For the sequence “AAAGCCACCCCTTTCTCCTCTCTTTCCATAGCCTAGGGAGATTAGAGTATCGGTCGA”, the binding signal was determined as 0.633 log2 normalized intensity.

In the case of “TCTTTGCCCTCTTGGTATCAGCTTTGAGACGCCTAGGGAGATTAGAGTATCGGTCGA”, the binding signal was 1.91 log2 normalized intensity.

On to “CCTCCATTAACTAACCTTTGAACCAGATGGGCCTAGGGAGATTAGAGTATCGGTCGA”, for which the binding signal was found to be 5.69 log2 normalized intensity.

With “TTATCATGTGGTATTAACATGTAAATATGAGCCTAGGGAGATTAGAGTATCGGTCGA”, the binding signal was found to be 1.36 log2 normalized intensity.

For “TTCACCTTTCGCCCTTTGTCCTATGACTCTGCCTAGGGAGATTAGAGTATCGGTCGA”, the binding signal was found to be 5.44 log2 normalized intensity.

In the case of “GGTCAGCAATGTGGACTTTGTCCTGTGGGCGCCTAGGGAGATTAGAGTATCGGTCGA”, the binding signal is 8.67 log2 normalized intensity.

On to “CCTTTGCCCTCCAAACTGAGAGATTTTTTCGCCTAGGGAGATTAGAGTATCGGTCGA”, for which the binding signal is 1.05 log2 normalized intensity.

On to “GGACTTTGGGCTGTGTTTTGCCCCTGCAGAGCCTAGGGAGATTAGAGTATCGGTCGA”, for which the binding signal stood at 4.12 log2 normalized intensity.

With “TCACAATGGGGCATGACTTGTTATCACCTGGCCTAGGGAGATTAGAGTATCGGTCGA”, the binding signal came out at 0.285 log2 normalized intensity.

As to “ATTTATCAAGATGAACTTTGACCCACCTACGCCTAGGGAGATTAGAGTATCGGTCGA”, the binding signal was 8.8 log2 normalized intensity.

In the case of “TTTTGAATGACAGTGTCAGGACCTTGCTCCGCCTAGGGAGATTAGAGTATCGGTCGA”, the binding signal is 2.73 log2 normalized intensity.

“GCCTCTCTGTGCTGGAACTTGCTTCCTTATGCCTAGGGAGATTAGAGTATCGGTCGA”: the binding signal worked out at 1.37 log2 normalized intensity.

Take “AAATGTACTGGATATAGCCAGATGTCCTTTGCCTAGGGAGATTAGAGTATCGGTCGA”: the binding signal was 2.37 log2 normalized intensity.

Consider “AATTCTTAAGCCAAAGTCCAAGTTGGTGAGGCCTAGGGAGATTAGAGTATCGGTCGA”, for which the binding signal is 3.81 log2 normalized intensity.

As to “CACTTTCCACTCTCTACTGATATGTCCTCCGCCTAGGGAGATTAGAGTATCGGTCGA”, the binding signal was determined as 1.83 log2 normalized intensity.

With “TTCCCCAGTGAGGATGTGTGCTCGAGGTGGGCCTAGGGAGATTAGAGTATCGGTCGA”, the binding signal worked out at 1.11 log2 normalized intensity.

On to “TTTCTGCTCTCAACTAGAGATAAACTTTTGGCCTAGGGAGATTAGAGTATCGGTCGA”, for which the binding signal was determined as 0.481 log2 normalized intensity.

As to “ACACCAGGCCCTCGGCATCATGCCCTTTGGGCCTAGGGAGATTAGAGTATCGGTCGA”, the binding signal stood at 4.63 log2 normalized intensity.

As for “GTCACTGCTCAAAAACACTCAGTTAATTATGCCTAGGGAGATTAGAGTATCGGTCGA”, the binding signal was determined as -0.0424 log2 normalized intensity.

With “ATTATCTGCTTTTATGACCTTTGACTGCAGGCCTAGGGAGATTAGAGTATCGGTCGA”, the binding signal stood at 7.32 log2 normalized intensity.

With “GACGGGAGGAAAACTGGGCAAAGGTCAGGAGCCTAGGGAGATTAGAGTATCGGTCGA”, the binding signal came out at 5.58 log2 normalized intensity.

As for “GACCTTGTTTTCAATGACTACCTGTTACCCGCCTAGGGAGATTAGAGTATCGGTCGA”, the binding signal was 1.81 log2 normalized intensity.

As to “CCCCCGGCTCTACGCAAGTGGTACCTCCCGGCCTAGGGAGATTAGAGTATCGGTCGA”, the binding signal stood at 2.76 log2 normalized intensity.

For “CAAATGAATAATCCCCTCCTGGACTTTGGTGCCTAGGGAGATTAGAGTATCGGTCGA”, the binding signal amounted to 5.55 log2 normalized intensity.

Consider “GGTTGCCCAGGGAGAGCTGGACTTTCATCTGCCTAGGGAGATTAGAGTATCGGTCGA”, for which the binding signal amounted to 5.54 log2 normalized intensity.

Turning to “TCCAACCTGTTCTTTTGAGCTGTGGTTAAGGCCTAGGGAGATTAGAGTATCGGTCGA”, the binding signal was determined as 1.73 log2 normalized intensity.

For “AAACTTATCTTGTGACCTTTGACTCATTATGCCTAGGGAGATTAGAGTATCGGTCGA”, the binding signal is 7.16 log2 normalized intensity.

Turning to “CCGCAGTGGGAGAGCAAGGGTCAAGGGTCAGCCTAGGGAGATTAGAGTATCGGTCGA”, the binding signal was 7.52 log2 normalized intensity.

“AAATATTGTCAGTGAGGAATGTGCAAACGGGCCTAGGGAGATTAGAGTATCGGTCGA”: the binding signal was 0.32 log2 normalized intensity.

With “CTGGTTGGAATTCCAGTGTTCACATCTGATGCCTAGGGAGATTAGAGTATCGGTCGA”, the binding signal was determined as 1.09 log2 normalized intensity.

As to “TAAAATGGACTTTGTGGGCCAAAAGCAGCCGCCTAGGGAGATTAGAGTATCGGTCGA”, the binding signal is 2.65 log2 normalized intensity.

Regarding “GCCACGGTCAGCAATGTGGACTTTGTCCTGGCCTAGGGAGATTAGAGTATCGGTCGA”, the binding signal came out at 10.2 log2 normalized intensity.

As for “TCTTTACACCATTGCAAGGATTCCAAATTTGCCTAGGGAGATTAGAGTATCGGTCGA”, the binding signal was 0.0367 log2 normalized intensity.

As to “CTAGGCAATCCCATGACCTTTGTACTAATGGCCTAGGGAGATTAGAGTATCGGTCGA”, the binding signal amounted to 8.3 log2 normalized intensity.

Consider “CAATAAGCAATACATTGAACTTTGAACACCGCCTAGGGAGATTAGAGTATCGGTCGA”, for which the binding signal turned out to be 7.99 log2 normalized intensity.

Turning to “CCACCTGGAATGTGCTCCCGACTGCTCCACGCCTAGGGAGATTAGAGTATCGGTCGA”, the binding signal was 0.00529 log2 normalized intensity.

“GTGACTCTAGGAACCTTTCTCCATACCTCTGCCTAGGGAGATTAGAGTATCGGTCGA”: the binding signal came out at -0.874 log2 normalized intensity.

Consider “TGGACTGTTCAAGACCAAAGGTCATGGCAAGCCTAGGGAGATTAGAGTATCGGTCGA”, for which the binding signal was 5.58 log2 normalized intensity.

Turning to “CTTCTTTGCTTAAGCATAGCAAAAGTGACCGCCTAGGGAGATTAGAGTATCGGTCGA”, the binding signal amounted to 3.13 log2 normalized intensity.

In the case of “CACTGGGGTCATGGAGCTGGAGGGCAAAGGGCCTAGGGAGATTAGAGTATCGGTCGA”, the binding signal was 4.08 log2 normalized intensity.

Take “TGGCATCCCTGTGGTATTTGCTCTGTCATCGCCTAGGGAGATTAGAGTATCGGTCGA”: the binding signal stood at 1.39 log2 normalized intensity.

In the case of “TTGGACTTTGGTCATCCTTTACTTTCCCAAGCCTAGGGAGATTAGAGTATCGGTCGA”, the binding signal came out at 6.14 log2 normalized intensity.

The values above are taken from publication PMC10726135, “HNF4α isoforms regulate the circadian balance between carbohydrate and lipid metabolism in the liver”.
